Source: PubChem (National Center for Advancing Translational Sciences (NCATS))
Shiga toxin inh – inhibitors of Shiga toxin in Vero cells. Vero cells, Shiga toxin protein synthesis inhibition reporter. inhibition, % at 38.7 µM. 290,000 compounds, 9.2% hits. AID 2315; in the data active = inhibition mostly above about 28%, no sharp cut-off; inactive = mostly below about 43%; also: 0% is about no effect
Pf growth 48h – P. falciparum growth inhibition at 48 hours (one generation); P. falciparum luciferase growth in erythrocytes, 48 h; Potency, µM (doses to about 28.7 µM), without a hit: top-dose activity change, negative = inhibition, usual class: inhibitors; 310,000 compounds, 5.9% hits; also: potency is read from the fitted curve at half-maximal effect; % is scaled to controls: 0 for no effect and ±100 for the full control effect
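Compounds are pin-transferred into medium, infected erythrocytes (2% hematocrit, 0.1% parasitemia final) are added, and plates sit one parasite generation at 37 C in 5% CO2. Detection reagent is then added and luminescence measured.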
HCV inhibitor – HCV inhibition; Huh7.5.1 HCVcc-Cre infection, luciferase reporter, 44 h; Potency, µM (titrated, usually from 41.8 µM), for the others: at the top dose activity change, negative = inhibition, actives largely listed as inhibitors; 340,000 compounds, 3.4% hits; AID 651820; also: potency is read from the fitted curve at half-maximal effect; % is scaled to controls: 0 for no effect and ±100 for the full control effect
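Antiviral activity was scored by luciferase reporter output from cells infected with HCVcc-Cre (~0.5 moi) in presence of compound, 44 h infection period, cells seeded 1,000/well 4 h prior.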
AMA1-RON2 inh – AMA1-RON2 (P. falciparum) interaction inhibition | AlphaScreen AMA1-biotinylated RON2 peptide binding | Potency, µM (doses to about 58.2 µM), for inactives: at the highest dose activity change, negative = inhibition, actives largely listed as inhibitors | 360,000 compounds, 0.2% hits | AID 720542;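 also: potency is read from the fitted curve at half-maximal effect; 0% = vehicle wells and -100% = peptide control; nearly all actives have a fitted effect of over 45% in size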
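AMA1 (3D7) with his tag at 25 nM final met compounds first, then biotinylated RON2 peptide at 25 nM; detection used donor plus acceptor beads, 10 µg/mL apiece, read by AlphaScreen after 30 min at room temperature.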
Pf growth 96h – P. falciparum growth inhibition at 96 hours; P. falciparum luciferase reporter growth, 96 h; Potency, µM (titrated, usually from 28.7 µM), for the others: at the top dose activity change, negative = inhibition, actives largely listed as inhibitors; 320,000 compounds, 6.9% hits; also: potency is read from the fitted curve at half-maximal effect; % is scaled to controls: 0 for no effect and ±100 for the full control effect
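96 h incubation, 37 C, 5% CO2, of luciferase-reporter P. falciparum-infected RBCs (2% hematocrit, 0.05% parasitemia final) with test compounds; endpoint luminescence.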
CHX counter – affects cycloheximide protein synthesis inhibition readout, counter-screen. AID 2314. max response, %. cell reporter, cycloheximide protein synthesis inhibition counterscreen. 300,000 compounds, 12% hits; in the data active = max response mostly above about 13%, no sharp cut-off; inactive = mostly below about 14%; also: read at 38.3 µM for the half of the compounds with a filed dose; 0% is about no effect
* = called active by the depositor; ? = inconclusive; / = no result given; [ ] = dose if it differs, or a comment. Hits are enriched below; roughly 21% of the tested compounds scored in any of these assays. Unless noted, calls follow the shape of the dose curve; as a rule, active = well fitted curve in the direction sought with a large enough effect; inconclusive = small, poorly fitted or top-dose-only effect, or another doubt; inactive = no such curve, though single readings can be large; an effect the other way counts as inactive or inconclusive.

SMILES	Shiga toxin inh	Pf growth 48h	HCV inhibitor	AMA1-RON2 inh	Pf growth 96h	CHX counter
Cc1ccc(Nc2n[nH]c(C)c2[N+](=O)[O-])c(C)c1	44	52%	-5%	-6%	39%	19
CC(C)OCCCNC(=O)c1ccc(Br)cc1	83	46%	1%	-2%	200%	44*
COc1ccccc1N(CC(O)CN1CCCCC1)S(=O)(=O)c1ccc(C)cc1 (stereo unspecified)	-3	-15%	5%	-7%	?	-1
c1cc(C(c2nnnn2C2CCCCC2)N2CCN3CCCC3C2)ccn1 (stereo unspecified)	14	?	2%	1%	18%	-2
Cc1ccc(S(=O)(=O)N2CCOCC2)cc1C(=O)OCC(=O)N1CCCCC1	/	/	-4%	29%[11.6 µM]	/	/
COc1cccc(/C=C2/Oc3ccccc3N(CC(=O)NCC3CCCO3)C2=O)c1 (stereo unspecified)	-10	?	?	9%	-21%	-2
CC(C(=O)O)n1c2ccccc2c2cnn(C)c(=O)c21 (stereo unspecified)	-6	1%	6%	10%	126%	-2
CCC(O)(CC)C(=O)NN(C(=O)Nc1csc2c1CCCC2)c1ccccc1	-2	1.7µM*	-17%	3%	1.3µM*	-2
COc1ccc(/C=C2\CCC(C3CCCC3)C2=O)cc1 (stereo unspecified)	93*	225%	18%	-3%	?	51*
Cn1cnnc1Sc1nc([N+](=O)[O-])nn1C	-3	11%	2%	-5%	49%	-3
Cc1ccc(/C=N/NC(=O)c2ccc(C(=O)N/N=C/c3ccc(C)s3)o2)s1	-3	?	6%	6%	?	1
CCOC(=O)c1ccc(CNCc2ccccc2)cc1	50*	49%	18%	2%	0%	29*
CCN(C(=O)Cn1c(=O)n2nc(CCn3nc(C)cc3C)nc2c2ccccc21)c1cccc(C)c1	-12	31%	/	-1%	2.6µM*	-2
COc1ccc(CNc2nc3nc(C)cc(C)n3n2)cc1	34*	44%	0%	-3%	40%	10
Oc1ccc(C[C@H]2CNCCN2CC2CCCCC2)cc1	/	?	25%	5%	?	/
CN1CCc2cc3c(c4c2[C@H]1[C@H](O)c1ccccc1-4)OCO3	-12	1.7µM*	-3%[8.37 µM]	-15%	?	-2
Cn1nc(-c2ccc(Cl)cc2)cc1NC(=O)CSCC(=O)O	-1	38%	-28%	18%	36%	-1
Nc1nc(-c2ccc(Br)cc2)c(S(=O)(=O)c2ccccc2)s1	-3	0%	-14%	4%	3%	1
CC(C)c1ccccc1OS(N)(=O)=O	-8	39%	20%	8%	14%	-1
Cc1ccc2[nH]c3c(c2c1)CN(C(=O)CN1CCCc2ccccc21)CC3	69*	4.1µM*	?	-18%	4.7µM*	19*
Cc1ccc(C(=O)Nc2ccc3c(c2)CCC3)o1	99*	223%	?	0%	/	63*
CSc1ccc(S(=O)(=O)N2CCC(C(=O)NCc3ccco3)CC2)cc1	27	1.7µM*	4%	19%	?	0
CCOC(=O)c1cnn(-c2ccc(F)cc2)c1N	-3	29%	-8%	-3%	36%	5
NS(=O)(=O)c1ccc(CCNC(=O)CNCCc2ccccc2)cc1	-14	0%	8%	40µM*	-6%	1
CCCCOc1ccc(C(=O)Oc2cccnc2)cc1	9	35%	1%	11%	?	1
SMILES	Shiga toxin inh	Pf growth 48h	HCV inhibitor	AMA1-RON2 inh	Pf growth 96h	CHX counter
CCCCc1noc(-c2c(-c3ccccc3Cl)noc2C)n1	12	?	-3%	76%	9%	11
CN(c1ccccc1)C1CCCCC1NS(=O)(=O)c1ccc(Cl)cc1 (stereo unspecified)	-7	6.6µM*	?	-11%	?	0
Cc1ccc(N(C)S(=O)(=O)c2cccc(C(=O)OCC(=O)N(C)Cc3ccccc3)c2)cc1	/	/	/	-4%	/	/
c1ccc(-c2cc(-c3ccc(N4CCOCC4)cc3)nc3ccccc23)cc1	-9	?	-11%	8%	13µM*	14*
Nc1cc2[nH]c(=O)c3ccccc3c2cc1[N+](=O)[O-]	/	/	?	-1%	/	/
CC(O)[C@H]1CN=C(N)N1CCc1cc(C(F)(F)F)cc(C(F)(F)F)c1 (stereo partly specified)	2	?	16%	2%	59%	-6
CCOC(=O)C(C)n1nc(/C=C/c2ccc(OC)cc2)ccc1=O (stereo unspecified)	7	?	3%	19%	9.3µM*	8
CCOc1cc(C2C3=C(CC(C)(C)CC3=O)N(CCOC)C3=C2C(=O)CC(C)(C)C3)ccc1O	/	-17%	2%	4%	?	-4
CCOc1cccc2cc(C(=O)Nc3ccccc3-c3ccccc3)c(=O)oc12	27	19%	9%	12%	0%	13
CN1CCN(C(=S)NC(=O)c2ccc(Br)cc2)CC1	36*	-24%	?	75%	?	13*
CC(=O)N1c2ccc(Cl)cc2C2OCCC2C1c1ccco1 (stereo unspecified)	10	?	10%	5%	?	0
Nc1[nH]c(C(=O)c2ccccc2)c(-c2ccncc2)c1C(=O)NCc1ccc(Cl)cc1	/	/	/	0%	/	/
COCC1CCCN(Cc2cn(-c3ccccc3)nc2-c2ccc3c(c2)OCO3)C1 (stereo unspecified)	12	9.3µM*	3%	-21%	?	1
Cc1cc(C(=O)Nc2nc3c(s2)CCCC3)cs1	107*	-38%	13µM*	12%	-14%	40*
CC(=O)c1sc(NCc2ccccc2)nc1C	43	34%	-17%	-7%	2%	31*
COc1cccc(C=NNC(=S)NN=Cc2cccc(OC)c2OC)c1OC	/	/	?	50%	/	/
CC1Cc2ccccc2N1C(=O)CNc1ccccc1N1CCCCC1 (stereo unspecified)	18	?	1%	?	13µM*	1
CCN(CC)S(=O)(=O)c1cccc(NC2=NCC(C)S2)c1 (stereo unspecified)	42	-26%	?	-8%	3%	12
CCCCCC/C(=N/O)c1ccccn1	3	12µM*	-13%	48%	?	12
COc1cc(-c2nc(-c3ccc(NC(=O)c4ccc5c(c4)OCO5)cc3)no2)cc(OC)c1OC	68*	51%	?	-14%	/	40*
O=[N+]([O-])c1cccc(CN2CCN(Cc3ccc(Cl)cc3)CC2)c1	6	12%	10µM*	?	0%	-3
